In the library only some 7.6% were active in any assay of this set; here they are far more common.
Cy5 interf NS3h = counter-screen for HCV NS3 helicase inhibitors: fluorescence interference; AID 720488; 16,000 tested, 6% active; Cy5-dT15 DNA with NS3h; actives lie on both sides; signal over control mean, under 1 quenches; fluorescence interference ratio at 100 µM;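 active means compound fluorescence over control fluorescence at most 0.8, a quencher, or at least a set upper limit, an enhancer; inactive means ratio between 0.8 and the set upper limit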
NS3h inh CB = hepatitis C NS3 helicase inhibition, primary screen; NS3h Cy5-dT15 DNA binding, fluorescence polarization; inhibition, % at 100 µM; 16,000 tested, 1.6% active; AID 687043;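 active means inhibition above the average over every tested compound plus 3 SD, cut at about 40% in these data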
Starred values were filed as active, the others as inactive.

SMILES	Cy5 interf NS3h	NS3h inh CB
CCOC(=O)c1c(-c2ccc(C)cc2)csc1NC(=O)C1CC1	1	8
O=C1NC(=O)N(Cc2ccccc2)C(=O)/C1=C/c1cccs1	0.83	25
COC(=O)c1cc(C(=O)Nc2ccccc2C(N)=O)cc([N+](=O)[O-])c1	0.96	6
O=C(Cc1ccccc1)N1N=C(c2cccc(Br)c2)CC1(O)C(F)(F)F (stereo not given)	0.98	2
CCOC(=O)C1=C(C)N(c2ccccc2)C(=O)/C1=C\c1cccc([N+](=O)[O-])c1	1	6
NC(=O)N=Nc1c(O)[nH]c2ccccc12	0.85	12
CCOC(=O)C1=C(O)c2ccccc2C(=O)/C1=C\c1ccc(OC)cc1	0.93	24
O=C(Nc1cccnc1)c1cccc(Cl)c1Cl	0.72*	13
COc1ccc(CN2CCN(Cc3ccccc3OC)CC2)c(OC)c1	1.1	-8
CC(=O)C(C(C)=O)C1=CC(=O)C(=O)c2ccccc21	0.53*	6
COc1cccc(OCCOc2cccc(/C=C3/SC(=S)N(c4ccccc4)C3=O)c2)c1	1.1	6
COC(=O)C1=C(C)N(c2ccccc2F)C(=O)/C1=C\c1ccccc1F	0.86	9
Cc1ccc(NC(=S)NC(=O)c2sc3ccccc3c2Cl)cc1	1.1	11
CCc1ccccc1NC(=O)C(C)Oc1ccc(OC)cc1 (stereo not given)	1	3
COc1cc(/C=N\Nc2ccc3ccccc3n2)cc(Br)c1O	0.97	12
O=[N+]([O-])c1cccc(N=Cc2ccc[nH]2)c1	0.68*	10
CCOc1ccccc1NC1=C(Cl)C(=O)N(c2ccc(Br)cc2)C1=O	1.1	11
Nc1ccc(NC(=O)c2ccc(Cl)cc2Cl)c(Cl)c1	0.63*	4
Cc1ccc(-c2cc3nc(C)c(Cl)c(=O)n3[nH]2)cc1	0.77*	14
CCN(CC)c1ccc(/C=C2\C(=O)NC(=O)N(c3cccc(C)c3)C2=O)c(OC)c1	1.3*	13
O=C(NC1CCS(=O)(=O)C1)/C(=C\c1ccc(Br)cc1)NC(=O)c1ccccc1 (stereo not given)	1.3*	8
Cc1ccc(NC(=O)c2ccco2)cc1NC(=O)c1ccccc1	0.78*	9
COc1cc(C(=O)N2CCN(Cc3ccccc3)CC2)c([N+](=O)[O-])cc1OC	0.96	4
O=c1c2c(nc3cc(-c4cccs4)[nH]n13)CCC2	1	6
O=C1NC(=O)C(=Cc2ccc(-c3cc(Cl)c([N+](=O)[O-])cc3Cl)o2)C(=O)N1	0.04*	-141
SMILES	Cy5 interf NS3h	NS3h inh CB
COC(=O)c1ccccc1NC(=O)CN(c1ccc(C)cc1)S(C)(=O)=O	0.99	11
CN1CCN(c2ccc(/C=C3\NC(=S)NC3=O)cc2[N+](=O)[O-])CC1	0.61*	1
COc1cc(/C=C2/C(=O)N(c3ccccc3)N=C2C)cc(I)c1O	0.69*	17
COc1cc(NC(=O)COc2ccc(F)cc2)c(OC)cc1NC(C)=O	0.94	4
O=C(Nc1ccc(-c2nc3ccccc3o2)c(O)c1)c1ccc(-c2cccc(Cl)c2)o1	1.2	-38
COC(=O)c1c(C)oc2ccc(OC(=O)c3c(C)oc4ccc(OC(C)=O)cc34)cc12	0.91	16
O=C(C1=C(O)C(=O)N(c2ncc(S(=O)(=O)c3ccc([N+](=O)[O-])cc3)s2)C1c1ccc(F)cc1)c1ccco1 (stereo not given)	0.79*	11
O=C(Nc1ccc(Cl)cc1)Nc1nnc(-c2cccs2)s1	0.69*	14
COc1ccc(NC(=O)c2cccc(I)c2)cc1Cl	0.99	12
CCCc1c(C)c2c(OCC(=O)O)cc(OCC(=O)O)cc2oc1=O	0.76*	13
COc1cc(C(=O)O)c(-n2c(C)ccc2C)cc1OC	1.4*	29
CC(=O)N1CCN(c2nc(OC(C(F)(F)F)C(F)(F)F)nc(N(c3ccccc3)c3ccccc3)n2)CC1	0.89	14
CC(=C\c1ccccc1)/C=C1/SC(=O)N(c2ccc(Cl)cc2)C1=O	0.78*	16
COc1cc(/C=N\n2nnnc2N)ccc1OCc1c(C)no[n+]1[O-]	1.1	12
CCOc1ccc(NC(=O)/C=C/c2ccccc2)cc1	1.1	21
COC(=O)C1=C(N)Oc2n[nH]c(C)c2C1c1ccc(Br)cc1 (stereo not given)	0.99	9
COc1ccc(CCN=C(C)C2=C(O)CSC2=O)cc1OC	1.1	-1
O=C(COc1ccccc1Cl)Nc1c[nH]c(=O)[nH]c1=O	1.3*	-37
O=C(Nc1ccc(Cl)cc1Cl)c1ccccc1F	1.1	2
CCCC(=O)N1CCN(c2ccc(C(=O)c3ccc(C)c(C)c3)cc2F)CC1	1	-4
Cc1ccc(C2CC(C(F)(F)F)n3nc(C(=O)N4CCN(Cc5ccccc5)CC4)cc3N2)cc1 (stereo not given)	0.76*	11
CCOC(=O)C(=O)C1C(=O)C(=O)C(C)C1=O (stereo not given)	1.1	-8
COC(=O)c1cc(NC(=O)CCc2ccccc2)cc(C(=O)OC)c1	0.97	14
C=CCOC(=O)C1=C(C)NC(C)=C(C(=O)OCC=C)C1c1ccc(O)c(OCC)c1	0.88	13
Nc1ccc(S(=O)(=O)N2CCCCCC2)cc1	0.75*	2
SMILES	Cy5 interf NS3h	NS3h inh CB
COc1ccc(N(CC(=O)Nc2ccc(C)cc2C)S(=O)(=O)c2ccc(C)cc2)cc1	0.98	13
O=C(N1CCN(c2ccc([N+](=O)[O-])cc2)CC1)S(=O)(=O)c1ccccc1	0.96	14
O=C(CC1c2ccccc2Oc2ccccc21)NCCOc1ccccc1	0.67*	38
Cc1cn(S(=O)(=O)c2cc(Cl)ccc2Cl)cn1	1.1	-4
COc1ccc(NC(=O)/C=C/c2ccccc2Cl)c([N+](=O)[O-])c1	1	8
CCN1C(=O)/C(=C\c2cccc(O)c2)SC1=S	1	34
CC1=NN(c2ccccc2)C(=O)/C1=C\c1ccc(O)cc1	0.94	8
O=C(Nc1ccccc1C(=O)Nc1ccccn1)c1ccc([N+](=O)[O-])cc1	0.75*	-45
O=C(NCc1ccc(Cl)cc1)c1cnn2c(C(F)(F)F)cc(-c3ccco3)nc12	0.59*	12
CCc1c(C)[nH]c2ccc(C(=O)O)cc2c1=O	1	-12
CCCNC(=O)c1cc(OC)c(OC)cc1[N+](=O)[O-]	0.79*	10
COc1cc(OC)cc(C(=O)O/N=C(/c2ccncc2)c2ccc([N+](=O)[O-])cc2)c1	0.61*	12
O=c1n(Cc2c(F)cccc2Cl)c2ccccc2n1Cc1c(F)cccc1Cl	0.99	7
COc1cccc(CCNC2CC(=O)N(c3ccc(C)cc3)C2=O)c1 (stereo not given)	1.1	-1
COC(=O)C1=C(C)NC2=C(C(=O)c3ccccc32)C1c1ccc(-c2ccc([N+](=O)[O-])cc2Br)o1 (stereo not given)	0.88	6
CCCN(CCC)C(=O)c1ccccc1[N+](=O)[O-]	1.1	-15
CCCN(CCC)C(=O)c1ccccc1NC(=O)c1ccccc1Cl	1	-12
COc1ccc(C(=O)Nc2ccc(C(C)C)cc2)cc1[N+](=O)[O-]	0.98	7
Cc1ccc(S(=O)(=O)N2CCC(=O)C(C)C2)cc1 (stereo not given)	0.74*	17
O=C(Nc1ccc(-c2nc3ccccc3c(=O)o2)cc1)c1ccccc1F	0.89	-2
CCn1c(-c2ccc([N+](=O)[O-])cc2)n[nH]c1=S	0.98	-3
